In all, about 300,000 compounds went through this assay and about 4,000 (1.3%) were called active. For the sample, actives were picked, then their nearest neighbours and some compounds at random. Unmarked numbers belong to inactive results.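 Rule for the calls: active = mean replicate score, as percent of positive control median, at least 50; inconclusive = mean below 50 but one replicate at or above 50; inactive = mean and every replicate below 50.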
Experiment: kanamycin survival loss of SKKanGAS strain – BacTiter-Glo luminescence, streptokinase expression inhibitor project, primary screen (AID 1662);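 note: strain carries kanamycin resistance gene driven by streptokinase promoter and grows in 40 µg/ml kanamycin; loss of luminescence reflects streptokinase promoter inhibition or plain growth inhibition; 0% = median of DMSO wells and 100% = positive control at its reference dose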
Details: S. pyogenes SKKanGAS, kanamycin growth, 6 h, at 7.5 µM, stronger effect = higher value

Point of comparison: `CCCc1cc(=O)[nH]c2nnc(SCC(=O)Nc3nnc(SCC)s3)n12`, inhibition 15.3%. Against it:
- O=C(c1cccs1)C1C(c2ccc(Br)cc2)NC(=S)NC1(O)C(F)(F)F (stereo unspecified) — lower, -1.18%
- Cc1[nH]n(-c2ccccc2)c(=O)c1CCOC(=O)c1ccc(C(F)(F)F)cc1 — lower, 3.86%
- CCCNC(=O)CCn1cc(-c2ccc(OC)cc2)nc1CCN — lower, -0.358%
- c1ccc2c(c1)OCC(CNc1ncnc3nc[nH]c13)O2 (stereo unspecified) — lower, 0.403%
- COc1ccc(Nc2ncnc3sc(-c4ccccc4)cc23)c(OC)c1 — higher, 17.7%
- O=C(O)c1ccc(NS(=O)(=O)c2ccc3c(c2)C(=O)c2cc(S(=O)(=O)Nc4ccc(C(=O)O)cc4)ccc2-3)cc1 — lower, 7.11%
- CC(=O)c1cccc(NC(=O)C2CCN(C(=O)c3ccccc3Cl)CC2)c1 — lower, -0.79%
- Cc1cccc(-n2c(SCC(N)=O)nc3c(c2=O)C2(CCCCC2)Cc2ccccc2-3)c1 — lower, 13.1%
- O=C(O)c1ccccc1CSc1nc2ccccc2s1 — higher, 38.1%
- N#C/C(=C(/O)COc1cccc2ccccc12)c1nc2ccccc2[nH]1 — lower, 7.13%
- CN1CCC(CN)(N2CCN(c3ccccc3)CC2)CC1 — lower, -3.22%
- Cc1ccc(CNCc2ccc3c(c2)OCO3)c(C)c1 — lower, 0.677%
- O=C(O)CCN(Cc1ccccc1)S(=O)(=O)c1c(Cl)cccc1Cl — lower, 8.43%
- NNc1nc2c(Cl)cccc2s1 — lower, -7.59%
- Cc1nc2nc(C)c(NS(=O)(=O)c3ccc(C(C)(C)C)cc3)c(=O)n2[nH]1 — higher, 19.7%
- O=C(NCCc1ccccn1)c1cc(-c2ccc(Cl)cc2)nc2ccccc12 — lower, 1.78%
- CCOC(=O)CSc1nnc(NC(=O)C2CC(=O)N(c3ccc(F)cc3)C2)s1 (stereo unspecified) — higher, 39.8%
- COc1ccc(CCNC(=O)COC(=O)Cc2cc(OC)c(OC)c(OC)c2)cc1 — lower, 1.27%
- Cc1ccccc1C(=O)OC1OC(=O)C(Cl)=C1Nc1ccccc1 (stereo unspecified) — lower, 3.76%
- O=C1OC(OC(=O)c2ccccc2Br)C(N2CCOCC2)=C1Cl (stereo unspecified) — higher, 35.8%
- O=[N+]([O-])c1ccc(N(CCO)Cc2ccccc2)c([N+](=O)[O-])c1 — lower, 4.42%
- CN(C)CCCNC(=S)N1CCN(c2nc(-c3ccccc3)cs2)CC1 — lower, -0.915%
- CCN1CC(CN(C)Cc2nc(-c3ccc(Cl)cc3)no2)CC1=O (stereo unspecified) — lower, 1.31%
- CCOC(=O)C1(Cc2cccc(OC)c2)CCCN(C(=O)CCSC)C1 (stereo unspecified) — lower, 1.89%
- C=CCNC(=O)c1ccc2c3n(nc2c1)-c1ccc(C)cc1CO3 — lower, -8.54%
- CCCC(=O)NC(Nc1ccccc1OC)C(Cl)(Cl)Cl (stereo unspecified) — lower, 1.6%
- CCOc1ccccc1NC(=O)C12CC3CC(C1)CC(c1ccc(C)cc1)(C3)C2 — higher, 20.1%
- CCn1c(NC(=O)c2nn(C)cc2Br)nc2ccccc21 — lower, -1.42%
- COc1cccc(N(C(=O)c2snc(C(N)=O)c2N)C(C(=O)NCC2CCCO2)c2c[nH]c3ccccc23)c1 (stereo unspecified) — lower, 3.94%
- N#C/C(=C(\O)C(F)(F)F)c1nnc2n1CCCCC2 — lower, 7.62%
- Cn1sc(NC(=O)c2ccccc2)nc1=O — lower, 1.73%
- Cn1c(-c2ccc(C(=O)c3ccccc3)s2)nc2ccccc21 — lower, -1.65%
- Cc1ccc(C)c(C(C)NC(=O)C2CCCO2)c1 (stereo unspecified) — lower, 1.89%
- COc1cc2ccccc2cc1C(=O)Nc1ccncc1 — lower, -4.59%
- COc1cc(NC(=O)c2cccs2)ccc1NC(=O)c1ccccc1Cl — lower, 3.93%
- Cc1ccc(S(=O)(=O)NCCc2nnc3ccc(SCc4cccnc4)nn23)cc1 — lower, 4.92%
- COc1ccc2sc(N(CCCN(C)C)C(=O)c3ccc(S(=O)(=O)N(C)C4CCCCC4)cc3)nc2c1 — lower, -0.457%
- O=S(=O)(NCC1CC1)c1ccc(F)c(Cl)c1 — lower, -1.69%
- O=C(c1ccccc1)N1N=C(c2ccccc2O)CC1c1ccc(Br)cc1 (stereo unspecified) — higher, 18.1%
- COc1ccc(C2CC(c3cccs3)=NN2c2ccccc2)cc1 (stereo unspecified) — lower, 11.6%
- Cc1nc2cc(C(F)(F)F)ccc2n1CCNc1nc(-c2cc(Cl)c(N)c(Cl)c2)cs1 — higher, 34.8%

For `c1ccc(-c2cc3c(NCC4COc5ccccc5O4)ncnc3s2)cc1` (stereo unspecified), the inhibition was 74.2% (active).
With `N#C/C(=C(/O)Cc1cccc2ccccc12)c1nc2ccccc2s1` the inhibition was 79.1% (active).
In the case of `CC(C)CC[n+]1ccn(C2=C([O-])c3ccccc3C(=O)/C2=N\S(=O)(=O)c2ccccc2)c1`, the inhibition was 62.6% (active).
In the case of `Cc1ccc(NC2=C(Cl)C(=O)OC2OC(=O)c2ccccc2C)cc1` (stereo unspecified), the inhibition was 66% (active).
For `CC[C@H]1OC(=O)[C@H](C)[C@@H](O[C@H]2C[C@@](C)(OC)[C@@H](O)[C@H](C)O2)[C@H](C)[C@@H](O[C@@H]2O[C@H](C)C[C@H](N(C)C)[C@H]2O)[C@](C)(O)C[C@@H](C)[C@@H]2N[C@@H](COCCOC)O[C@H]([C@H]2C)[C@]1(C)O`, the inhibition was 106% (active).
With `CCCn1c(NC(=O)C23CC4CC(CC(O)(C4)C2)C3)nc2ccccc21` the inhibition was 54.4% (active).
In the case of `Cn1c(NC(=O)c2ccccc2)nc2ccccc21`, the inhibition was 51.2% (active).
In the case of `COc1cc2ccccc2cc1C(=O)Nc1ccc(NC(=O)c2cccs2)cc1`, the inhibition was 64.7% (active).
With `Oc1ccccc1C1=NN(c2ccccc2)C(c2ccccc2)C1` (stereo unspecified) the inhibition was 93.5% (active).

From PubChem BioAssay AID1662 (Broad Institute, 2009)
